Screening data deposited in PubChem by National Center for Advancing Translational Sciences (NCATS).
VP16 counter = VP16 counterscreen qHTS for inhibitors of ROR gamma transcriptional activity. Drosophila S2 Gal4-VP16 UAS-luciferase, luminescence, 20 h. Potency, µM (doses to about 53.6 µM), for the others: at the top dose activity, negative = inhibition, hits mostly inhibitors. actives 3.5% (n = 310,000). AID 2546, 2010;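 also: Gal4-VP16 expression switched on by copper sulfate through the metallothionein promoter; potency is read from the fitted curve at half-maximal effect; % is scaled to controls: 0 for no effect and ±100 for the full control effect; nearly all actives have a fitted effect of over 50% in size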
MCF10A rerep = A quantitative high throughput screen for small molecules that induce DNA re-replication in MCF 10a normal breast cells. actives 2.9% (n = 350,000). MCF 10A DNA re-replication, Hoechst nuclear intensity, 48 h. Potency, µM (highest dose often 46.1 µM), for inactives: at the top dose activity, positive = re-replication, hits mostly activators. AID 624296, 2012; also: potency is read from the fitted curve at half-maximal effect; % of control where 0% means no effect; nearly all actives have a fitted effect of over 50% in size
RORgamma inh = qHTS for inhibitors of ROR gamma transcriptional activity; Nuclear receptor ROR-gamma (Mus musculus), P51450; Drosophila S2 Gal4-RORgamma UAS-luciferase reporter, 20 h; Potency, µM (top dose mostly 53.6 µM), for the others: top-dose activity change, negative = inhibition, actives largely listed as inhibitors; actives 5.4% (n = 310,000); AID 2551, 2010; also: potency is read from the fitted curve at half-maximal effect; % is scaled to controls: 0 for no effect and ±100 for the full control effect; nearly all actives have a fitted effect of over 60% in size
Target sequence (P51450 whole entry, looked up, the tested form may be a part): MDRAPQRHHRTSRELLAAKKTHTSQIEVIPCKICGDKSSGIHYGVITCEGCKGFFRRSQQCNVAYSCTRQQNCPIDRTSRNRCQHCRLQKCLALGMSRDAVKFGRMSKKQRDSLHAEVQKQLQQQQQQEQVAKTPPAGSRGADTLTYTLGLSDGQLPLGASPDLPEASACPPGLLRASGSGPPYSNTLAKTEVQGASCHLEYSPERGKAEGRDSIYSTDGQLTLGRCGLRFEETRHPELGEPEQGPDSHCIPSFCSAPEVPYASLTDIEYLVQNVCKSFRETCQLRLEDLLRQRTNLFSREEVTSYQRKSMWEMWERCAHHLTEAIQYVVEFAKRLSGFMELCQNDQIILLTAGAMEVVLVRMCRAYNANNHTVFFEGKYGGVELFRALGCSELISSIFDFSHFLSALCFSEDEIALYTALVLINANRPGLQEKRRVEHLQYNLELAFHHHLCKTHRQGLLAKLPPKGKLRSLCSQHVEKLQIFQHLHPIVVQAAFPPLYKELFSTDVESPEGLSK
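Drosophila S2 cells stably expressing Gal4-DBD/mouse RORγ fusion under metallothionein promoter plus UAS-luciferase; compound 1 h, then 700 uM CuSO4 induction for 20 h at ambient temperature; inhibition read as reduced luminescence.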
Giardia kill = Small Molecules that selectively kill Giardia lamblia: qHTS; Giardia lamblia trophozoite viability; activity change, % at 7.66 µM, hits read low; actives 0.15% (n = 340,000); in the data active = activity change below about -80%; inconclusive = between about -30% and that limit;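 also: parasites exposed to compound for two days anaerobically before the ATP read; % is scaled to controls: 0 for no effect and ±100 for the full control effect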
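ATP-content bioluminescence gauges trophozoite survival. Cells (100/well) receive compound and incubate anaerobically for 48 hrs at 37 deg C; detection reagent follows for 15-30 min at room temperature.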
SW480 rereplic = A quantitative high throughput screen for small molecules that induce DNA re-replication in SW480 colon adenocarcinoma cells; SW480 DNA re-replication, Hoechst DNA content imaging, 48 h; Potency, µM (highest dose often 46.1 µM), without a hit: at the top dose re-replication activation, most hits filed as activators; actives 1.8% (n = 340,000); AID 624297, 2012; also: potency is read from the fitted curve at half-maximal effect; % of control where 0% means no effect; nearly all actives have a fitted effect of over 55% in size
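Quantitative HTS format with DMSO vehicle controls; 48 hr drug incubation at 37 C, then 40 min Hoechst staining and scanning imager measurement at 405 nm excitation.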
Chronic BCR inh = qHTS Assay to Find Inhibitors of Chronic Active B-Cell Receptor Signaling. ABC-DLBCL IkBa-CBG/CBR reporter, luminescence ratio, 4 h. Potency, µM (top dose mostly 46.1 µM), for the others: at the top dose activity change, negative = inhibition, usual class: inhibitors. actives 0.05% (n = 340,000); active = well fitted inhibition curve with a large enough effect in the signal ratio, with a control signal flat, not every such curve was filed as active; inconclusive = small, poorly fitted or top-dose-only effect, or effect the other way, or a change in a side signal; the % refers to the signal ratio;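 also: potency is read from the fitted curve at half-maximal effect; plate controls were basal doxycycline-induced cells for no effect and cells given 10 µM MG132 for full effect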
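Doxycycline induced both beetle luciferases in TMD8 lymphoma cells; IKK-driven degradation limits the IkappaBalpha-fused green signal, while red luminescence normalises for cell number and nonspecific effects. Compounds tested up to 46 uM, 4 hrs.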
Starred values were filed as active, the others as inactive; ? = inconclusive; . = not tested or not shown; [ ] = remark or other dose. Sampled rows, rich in hits. Any-hit rate of the full collection: about 8.3%. Unless noted, calls follow the shape of the dose curve; as a rule, active = well fitted curve in the direction sought with a large enough effect; inconclusive = small, poorly fitted or top-dose-only effect, or another doubt; inactive = no such curve, though single readings can be large; an effect the other way counts as inactive or inconclusive.

SMILES | VP16 counter | MCF10A rerep | RORgamma inh | Giardia kill | SW480 rereplic | Chronic BCR inh
CC(NC(=O)COC(=O)c1ccc([N+](=O)[O-])s1)c1ccccc1 (centres undefined) | -25.2% | 12.1% | 11.2µM* | 7.1 | 9.9% | -0.3%
CCOC(=O)c1[nH]c2c(c1C)C(=O)CC(c1ccco1)C2 (centres undefined) | -4.7% | 9.2µM* | ? | -13.1 | 0.184µM* | ?
Cc1ccc(NC(=O)c2cc3c(s2)CCCC3)cc1 | 2.2% | 18.2% | ? | -1.8 | 1.7% | -1.0%
COc1ccccc1C(N)=S | ? | -1.9% | 15.8µM* | -1.4 | 4.5% | -2.6%
Cc1cccc(-n2c(C)cc(/C=N/NC(=O)c3ccc(CN4CCOCC4)cc3)c2C)c1 | -4.4%[0.365 µM] | 0.3% | 10µM* | 9.8 | 0.0% | -2.3%
O=C(Nc1ccccc1N1CCCCC1)c1cccc([N+](=O)[O-])c1 | -3.0% | -2.6% | 11.4% | -25.4 | 2.6% | 3.8%
NS(=O)(=O)c1ccc(N/N=C2/CCCCC2C2CCCCC2)c([N+](=O)[O-])c1 (centres undefined) | ? | 11.6µM* | 17.8% | -4.3 | ? | ?
Cc1nc(NC(=O)c2cccc(-c3cc4ccccc4oc3=O)c2)ccc1Br | ? | 20.6µM* | -4.8% | 0.2 | -1.5% | 6.5%
COc1cc2c3c(c1)c(N=NC(N)=S)c(O)n3C(C)(C)C=C2C | 4.47µM* | 10.7% | 2µM* | 3.8 | 8.0% | ?
S=C(NCc1cccnc1)Nc1ccc(Cl)c(Cl)c1 | ? | -6.4% | ? | -4.5 | -11.2% | ?
COCc1nnc(NC(=O)c2ccc(S(=O)(=O)N3CCCCCC3)cc2)o1 | 0.282µM* | ? | 2.24µM* | -5.8 | 11.3% | -0.2%
COc1cc(NC(=O)c2ccccc2)ccc1NC(=O)c1cc2ccccc2o1 | -0.6% | ? | 2.8% | -19.0 | 6.2% | 10.9%
CCOC(=O)c1sc2nc3c(SCC(=O)O)cc(C(=O)c4ccccc4O)cn3c(=O)c2c1C | -7.4% | 1.1% | -0.8% | -26.6 | 16.3% | 3.5%
CCc1ccc(C2C(C#N)=C(N)C(C#N)(C#N)C3=CCC(C(C)(C)C)CC32)cc1 (centres undefined) | ? | 14.6µM* | ? | -1.5 | 8.2µM* | ?
Cc1cc(C2C(=O)C(C(=O)c3ccc(Cl)cc3)C(=O)CC2(C)C)on1 (centres undefined) | 0.8% | 1.4% | -7.3% | -1.4 | -6.5% | 6.4%
COc1cc(Br)c(C2CC(=O)Nc3cc(OC)c(OC)cc32)cc1OC (centres undefined) | 1.3% | -1.5% | 44.1% | 0.6 | -19.4% | -8.5%
CCCCn1c(N)c(N(Cc2ccccc2OC)C(=O)CCC(C)C)c(=O)[nH]c1=O | -5.2% | 5.6% | -15.3% | -10.6 | -2.7% | 0.5%
Cc1cc(NC(=O)CSc2c(C)[nH]c3ccccc23)no1 | 8.2% | 15.2% | ? | 13.2 | -3.1% | -2.2%
CN1CCN(C(=S)Nc2cccc(S(=O)(=O)N(C)C)c2)CC1 | 6.4%[10 µM] | -4.1% | 26.3% | 8.1 | -29.5% | -2.4%
Cc1cc(C(C#N)c2cccc(Cl)c2)n2ncnc2n1 (centres undefined) | 0.3% | ? | 9.1% | -1.8 | -0.9% | 11.1%
CC1=NN(C(=O)c2cc(C)nn2C)C(O)(C(F)(F)F)C1 (centres undefined) | ? | 2.9% | 11.2µM* | -21.2 | 0.517µM* | ?
CCC(=O)N1CCc2cc(CNC(=O)c3ccccc3C)ccc21 | . | . | . | . | . | 5.4%
CC(C)NC(=O)CCn1c(=S)oc2ccccc21 | 0.0% | 2.5% | 4.0% | 13.3 | -4.9% | -4.3%
COCCCNC(=S)NCCNc1nc2c(C)c(C)ccc2cc1C#N | ? | 23.1µM* | 17.8µM* | 0.5 | ? | 8.6%
COc1cc(OC)cc(C(=O)NNC(=O)c2ccccn2)c1 | 5.62µM* | ? | 4.47µM* | 12.6 | ? | ?
SMILES | VP16 counter | MCF10A rerep | RORgamma inh | Giardia kill | SW480 rereplic | Chronic BCR inh
Cn1c(SCC(=O)c2ccccc2F)nnc1C1CC1 | 11.2µM* | -2.1% | ? | 3.4 | -3.2% | ?
CCN(CC)C(=O)n1c(Cc2ccccc2)nc2ccccc21 | 6.0% | ? | -0.8% | -0.4 | ? | -13.0%
CCOC(=O)C1=CN(Cc2cccc(F)c2)S(=O)(=O)N(C)C1c1ccc(F)c(Cl)c1 (centres undefined) | . | 22.6% | . | 4.4 | 5.4% | ?
COc1cc(NC(=O)CCN2CC(C)OC(C)C2)cc(OC)c1 (centres undefined) | -1.0% | -5.4% | 12.9% | 2.2 | -5.0% | -3.4%
O=S(=O)(c1cccc2nonc12)N1CCCCC1 | 1.4% | 1.9% | 7.3% | 11.9 | 0.6% | -3.6%
COCCC1CCCCN1C(=O)c1ccc(OC2CCN(C(C)=O)CC2)c(OC)c1 (centres undefined) | -7.5% | 5.8% | 3.4% | 10.1 | ? | -6.8%
Cc1ccc(NC2=CC(=O)CC(c3ccc(Cl)cc3)C2)cc1 (centres undefined) | ? | 25.1% | ? | -19.0 | 9.5% | ?
CCCCC(=O)NNC(=S)NCc1ccccc1 | -4.3% | -1.7% | 14.1µM* | -5.8 | -7.2% | 5.2%
O=[N+]([O-])c1ccc(OCC(O)CNCCNc2nccc(C(F)(F)F)n2)cc1 (centres undefined) | -1.2% | -0.6% | 33.9% | -3.1 | 0.5% | 0.0%
Cc1ccc(NC(=O)C[n+]2ccccc2)cc1C | 2.2% | 6.7% | -5.9% | -9.0 | 2.5% | 2.2%
CCn1nc(C)c(Oc2ccccc2O)c1C | 6.7% | 10.9% | 19.2% | 11.3 | -9.2% | -6.8%
CCCN1CCC(NC(=S)Nc2ccc(S(N)(=O)=O)cc2)CC1 | 3.0% | 4.9% | -4.1% | -0.3 | -2.9% | ?
COC(=O)CNC(=O)C1CCC(CNS(=O)(=O)c2cccc3nsnc23)CC1 (centres undefined) | -3.7% | 0.0% | -18.1% | -27.2 | -1.9% | 0.9%
O=C(Nc1nnc(-c2ccc3c(c2)CCCC3)o1)c1c(F)cccc1F | 4.47µM* | 3.5% | 0.501µM* | -25.5 | -7.6% | ?
CCOC(=O)CC(=O)CSc1nc2ccc(C)cc2cc1C#N | 10.8% | 23.1µM* | ? | -4.5 | -1.1% | 20.7%
O=C(NC(=S)Nc1ccccc1)C1CCCCC1 | 3.98µM* | -2.0% | 2.82µM* | -2.8 | 16.5% | ?
CN(C)/C=C/C(=O)c1cnc(-c2cccc(Cl)c2)s1 | ? | 0.651µM* | 10.2% | -0.8 | -0.8% | ?
Cc1ccc(SCCNC(=S)Nc2cc(C)cc(C)c2)cc1 | 7.94µM* | ? | 5.01µM* | 9.0 | -1.2% | 15.1%
CCCCn1c(=N)n(CC(=O)c2ccco2)c2ccccc21 | -11.0% | -15.9% | -30.5% | -0.8 | 1.5% | -2.5%
